Compound activity as filed in PubChem.
An excerpt weighted towards active compounds, which were near 13% of everything screened.
CHOP inh – inhibitors of CHOP induction in ER stress response; inhibition, % at 10 µM; actives 3.8% (n = 220,000); CHO-K1 CHOP-promoter luciferase, tunicamycin-induced, 15-18 h;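 active = compounds that reduced the stress-induced luciferase reporter signal by more than about 70% of percent inhibition, limit read from the data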;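 also: 0% = tunicamycin plus vehicle and 100% = wells without tunicamycin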
RAM inhibit – inhibitors of the yeast RAM network; S. cerevisiae dse1pr::URA3 reporter, 5-FOA growth OD615, 2 d; analog-sensitive cbk1-as2 kinase mutant strain; inhibition, % at 50 µM; actives 1.8% (n = 190,000); AID 868;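 active = inhibition above a set limit, 3 SD over mean compound inhibition, cut at about 8.4% in these data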;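 also: 0% = DMSO-only wells with no growth and 100% = 10 µM 1-NA-PP1 full growth; inhibition rescues growth on 5-FOA so higher OD means more RAM inhibition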
WT yeast gro inh – growth inhibition of WT yeast, mitochondrial fusion screen | mitochondrial fusion phenotypic screen, WT strain | inhibition, % at 10 µM | actives 2.1% (n = 190,000) | AID 1362; in the data active = inhibition above about 58%; tested in S. cerevisiae
Lmaj promast – Leishmania major promastigote growth inhibition | Leishmania major promastigotes, resazurin fluorescence viability | inhibition, % at 10 µM | actives 9% (n = 200,000); in the data active = inhibition above about 50%;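 also: promastigotes grown with compound for 44 hours at 28 °C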
Starred values were filed as active, the others as inactive; / = not tested or not shown.

SMILES	CHOP inh	RAM inhibit	WT yeast gro inh	Lmaj promast
O=S(=O)(NC(=NC1CCCC1)C(F)(F)F)c1ccccc1	1	0	-2	-5
CCn1ccnc1CN1CCCC(CO)(Cc2cccc(OC)c2)C1 (stereo unspecified)	18	1	-5	96*
O=S(=O)(N/N=C\C=C\c1ccccc1)c1ccccc1	/	/	/	51*
COc1ccc(-c2c(C)n([O-])c3c([n+]2=O)CCCCC3)cc1OC	10	2	-7	-7
C=CCOc1c(Cl)cc(CNc2ccc(C)c(Cl)c2)cc1OC	21	0	27	9
Cc1nn(CC(O)CN2c3ccccc3Sc3ccccc32)c(C)c1Br (stereo unspecified)	77*	3	91*	64*
Cc1cccc(NC(=S)NCc2ccccn2)c1	-17	2	-8	-1
COc1ccccc1NC(=O)C1=C(C)NC(SCC(=O)c2ccc(C)cc2)=C(C#N)C1c1ccco1 (stereo unspecified)	7	8.8*	-1	15
Cc1ccnc2c(N3C(=O)C4C5C=CC(C5)C4(C)C3=O)cccc12 (stereo unspecified)	10	-1	15	-8
CCn1cc(C(=O)NCc2ccc3c(c2)OCO3)c(=O)c2cc(F)c(N3CCN(C)CC3)cc21	/	-1	10	79*
Cc1cccc(NC(=O)CSc2nnc(Cc3ccccc3)o2)c1	9	3	-14	-11
CN1CCN(c2nc(-c3ccccc3)c3cc(Cl)ccc3n2)CC1	-26	2	38	86*
COc1cccc(OCC(O)CN2CCN(c3ccccn3)CC2)c1 (stereo unspecified)	14	1	-8	25
CCN(Cc1ccccc1)S(=O)(=O)c1cc(C(=O)NC(C)C2CC3CCC2C3)ccc1OC (stereo unspecified)	29	7	-28	84*
COC(=O)c1ccc2c(=O)n(CCCCCC(=O)O)c(=S)[nH]c2c1	73*	4	-5	-6
O=C(OCCN1CCOCC1)c1ccc(OCCN2CCOCC2)cc1	-1	1	-1	-2
O=C(Nc1ccc(Cn2cccn2)cc1)c1ccc(COc2ccc(Br)cc2)cc1	-16	2	-5	-1
Cc1c(C(=O)Nc2ccccc2[N+](=O)[O-])csc1-c1ccccc1	30	6	74*	-2
CCn1c(=O)c2c(nc3n2CCN3c2ccccc2)n(C)c1=O	2	7	-14	-4
Cc1cc(N2CCN(Cc3nc(-c4ccc(F)cc4)oc3C)CC2)cc(C)n1	4	0	13	93*
COc1ccc(OC)c(NC(=O)C(=O)NCCC2=CCCCC2)c1	44	4	5	-4
CC(=NC(C)C)C1=C(O)C(C)OC1=O (stereo unspecified)	-18	4	-1	75*
Cc1ccc(C(=O)OC(C(=O)Nc2ccc(Cl)cc2C(F)(F)F)c2ccccc2)cc1 (stereo unspecified)	13	6	5	69*
Cn1c(-c2cccc3ccccc23)n[nH]c1=S	6	1	-7	-7
C=CCn1c(SCc2ccc(C#N)cc2)nnc1-c1cccc(OC)c1	0	-1	-2	84*
SMILES	CHOP inh	RAM inhibit	WT yeast gro inh	Lmaj promast
Cc1cc(C)cc(OCC(=O)OC/C(O)=C(\C#N)c2nc3ccccc3[nH]2)c1	79*	3	4	0
CCOc1ccc(C(=O)C(CN2CCOCC2)c2ccccc2)cc1 (stereo unspecified)	-68	3	20	99*
O=C(O)c1ccc(Nc2ncnc3c2cnn3Cc2ccccc2)cc1	6	2	5	-7
Cc1ccc(OCc2nnc(SCc3ccc(C#N)cc3)n2-c2ccc(C)cc2)cc1	55	8.5*	46	100*
Cc1cc(C)c(NC(=O)c2ccc[n+](Cc3ccc([N+](=O)[O-])cc3)c2)c(C)c1	-24	-1	-18	-1
CCN1C(=O)/C(=C/c2ccc(C)o2)N(C)C1=S	28	3	-4	3
CC12CC3CC(C)(C1)CC(NCc1ccncc1)(C3)C2	0	0	-14	82*
Cc1cc2cc(C)c(NCCNC(=O)c3ccccc3)nc2cc1C	90*	-1	26	13
CCOC(=O)c1sc(Nc2cccc(C)c2C)nc1C	3	1	26	3
CCCCNC(=O)Cn1nc([N+](=O)[O-])c([N+](=O)[O-])c1C	30	2	-11	79*
CC(=O)Nc1ccc(NC(=O)COc2ccc(Br)cc2C)cc1	25	3	-12	62*
COc1ccc(CCC(=O)N/N=C\c2cccs2)cc1	2	0	6	3
CCn1cc([N+](=O)[O-])c(C(=O)N2N=C(c3cccc4ccccc34)CC2c2ccccc2O)n1 (stereo unspecified)	70	8	-5	74*
O=C(c1ccc(=O)[nH]c1)N(Cc1cccs1)C1(C(=O)NC2CCCC2)CCCCC1	27	1	6	-4
COc1ccccc1N1CCN(C(=O)CSc2nnc3c4ccccc4nc(Cc4ccccc4)n23)CC1	22	2	17	20
O=C(CCCN1C(=O)c2ccccc2C1=O)Nc1cccc(S(=O)(=O)NC2=NCCC2)c1	7	3	-6	-6
Cc1cccc(OCCCC(=O)O)c1	21	0	-6	-5
COc1ccc(CCNC(=O)c2cc(-c3ccncc3)nc3c(Cl)cccc23)cc1OC	13	0	1	51*
CCCOc1ccc(C(O)(CCC)CCN2CCCCC2)cc1 (stereo unspecified)	-6	0	-21	49
Cc1ccc(/C=C/c2nc3ccccc3c(=O)n2CCc2ccccc2)cc1	11	10*	2	11
C/C(=N\NC(=O)c1nn(C)c(C)c1Br)c1cccc(NC(=O)c2ccoc2C)c1	-26	3	17	-1
O=C(COC(=O)c1ccccc1Nc1cccc(C(F)(F)F)c1)NCc1ccco1	79*	6	-6	-3
CCc1cccc(CC)c1NC(=O)CN1C2CCCC1CC(NC(=O)Nc1cccc(OC)c1)C2 (stereo unspecified)	21	0	7	16
CC(C)Oc1cccc(C(=O)Nc2ccccc2N2CCOCC2)c1	74*	1	13	5
C[N+](C)(C)C(Cc1ccccc1)C(=O)[O-] (stereo unspecified)	6	/	/	/
SMILES	CHOP inh	RAM inhibit	WT yeast gro inh	Lmaj promast
COCCN1CSC(=S)N(Cc2ccco2)C1	-191	-1	6	85*
COc1cc2c3nnc(-c4ccccc4)c-3cn(Cc3ccccc3F)c2cc1OC	-69	4	14	38
O=[N+]([O-])c1ccc(C2=NN(CCO)C(=Nc3ccc(OC(F)(F)F)cc3)SC2)cc1	38	/	/	/
CN(C)C(=O)c1ccc(NC(=O)COc2ccc([N+](=O)[O-])cc2)cc1	1	6	3	-10
Cc1ccc(-c2nnc(CCC(=O)NCc3csc(C)n3)o2)s1	-9	/	/	/
CC1CN(C2CCN(S(=O)(=O)Cc3ccccc3)CC2)CC(C)O1 (stereo unspecified)	33	2	-2	91*
